# Results: PubChem BioAssay AID434927 (Sanford-Burnham Center for Chemical Genomics, 2010)
# Unmarked numbers belong to inactive results. Activity calls are given as the source filed them.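 Rule for the calls: active = inhibition above about 23% in any of six single-dose repeats (limit read from the data); inactive = the rest.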
# Molecular target: Intestinal-type alkaline phosphatase (Homo sapiens) (UniProt P09923)
# Assay: human IAP inhibitors, confirmation, biochemical, luminescence, single concentration, uHTS hits (AID 434927);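 note: plate controls were DMSO wells with enzyme for no effect and wells lacking enzyme for full effect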
# Settings: purified human IAP, CDP-Star luminescence, 30 min; at 8.3 µM; stronger effect = higher value
# Sequence of Intestinal-type alkaline phosphatase (Homo sapiens) (P09923 whole entry, looked up): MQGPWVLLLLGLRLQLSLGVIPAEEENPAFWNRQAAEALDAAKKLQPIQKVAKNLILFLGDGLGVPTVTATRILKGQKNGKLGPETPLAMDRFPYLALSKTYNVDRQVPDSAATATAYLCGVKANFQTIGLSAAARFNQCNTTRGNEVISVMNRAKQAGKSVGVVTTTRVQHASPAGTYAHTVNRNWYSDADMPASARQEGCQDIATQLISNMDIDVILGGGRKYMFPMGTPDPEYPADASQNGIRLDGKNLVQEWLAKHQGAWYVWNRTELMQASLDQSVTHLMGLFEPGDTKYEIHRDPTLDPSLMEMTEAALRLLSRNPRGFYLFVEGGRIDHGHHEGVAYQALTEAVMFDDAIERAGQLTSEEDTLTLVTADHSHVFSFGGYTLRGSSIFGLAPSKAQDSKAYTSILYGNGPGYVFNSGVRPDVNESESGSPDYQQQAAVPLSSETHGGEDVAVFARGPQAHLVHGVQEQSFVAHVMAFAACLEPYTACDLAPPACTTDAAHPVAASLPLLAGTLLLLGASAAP
row,Structure (SMILES),inhibition
1,COc1cc(CN2CCC(n3nccc3NC(=O)CCCc3ccccc3)CC2)ccc1F,40.7% (active)
2,CC(C)(C)OC(=O)N1CCC(NC(=O)c2[nH]cnc2C(=O)Nc2ccon2)CC1,37% (active)
3,COc1ccccc1CNC(=O)CN(c1ccc(C)cc1)S(=O)(=O)c1c(C)noc1C,32.5% (active)
4,COc1cccc(/C=N\NC(=O)C2=NNC(=O)C2C)c1O (stereo unspecified),34.8% (active)
5,CC[n+]1c(/C=C/c2c[nH]c3ccccc23)ccc2cc(C)ccc21,-85.7%
6,O=S(=O)(c1ccccc1)N1CCCC1c1cccs1 (stereo unspecified),-172%
7,c1ccc(-c2nnc(CN3CCC4(CC3)OCCO4)o2)cc1,29.7% (active)
8,CCN(CC)c1ccc(N=Nc2nn(C)c(C)c2[N+](=O)[O-])cc1,34.7% (active)
9,O=C(N/N=C/c1c(F)cccc1Cl)c1cc(C2CC2)[nH]n1,37.7% (active)
10,CCOC(=O)c1cnc(-n2nc(C)cc2C)nc1NNc1nc(C)cc(C)n1,71.7% (active)
11,O=C(COc1ccccc1Cl)N1CCN(c2ccc([N+](=O)[O-])c(N3CCCCC3)c2)CC1,-60.9%
12,CN(C)c1ccc2nc3c(=O)[nH]c(=O)nc-3n(CC(O)C(O)C(O)CO)c2c1 (stereo unspecified),-87.3%
13,CN(C)c1ccc(N=Nc2ccccc2Br)cc1,-104%
14,O=C(NNC(=S)NC1CCCCC1)c1ccccc1Br,-42.5%
15,N#C/C(=C(\O)c1ccco1)c1ccccn1,55.3% (active)
16,O=C(NCCCN1CCOCC1)c1ccc2c(c1)N(Cc1ccc(Cl)cc1)C(=O)c1ccccc1S2=O (stereo unspecified),-47.5%
